AHR activator: activators of human aryl hydrocarbon receptor; activation, % at 5 µM; AID 2796; 320,000 compounds, 2.5% hits; AHR-responsive luciferase reporter cells, luminescence; P35869; in the data active = activation above about 47%;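 note: 0% = vehicle wells and 100% = reference agonist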
Wnt bcat act: activates Wnt/beta-catenin signaling in a reporter cell assay. activator, plate reader. activation, % at 9.35 µM. 300,000 compounds, 1.2% hits; in the data active = activation above about 30%, passing the limit was not always enough;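 note: 0% = neutral control wells and 100% = positive control wells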
MITF TRPM1 HTS: increases MITF-driven TRPM1 promoter luciferase signal. 300,000 compounds, 0.75% hits. SK-MEL-5 TRPM1-promoter luciferase, 24 h; % of positive control, neutral wells = 0. activation, % at 12.5 µM. AID 588334;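 active = mean activation of at least 80% with every replicate also reaching 80%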;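 note: 0% = neutral control wells and 100% = parthenolide positive control wells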
GAA850 FXN act: frataxin GAA850 promoter activation; 360,000 compounds, 0.56% hits; HEK293 lucGAA850 FXN promoter luciferase reporter, 24 h; percent of 10 µM SAHA response; activation, % at 6 µM;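 active = activation above the average of all compounds screened plus 3 SD, cutoff fixed separately per campaign, cut at about 7.5% in these data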;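 note: 0% = DMSO wells and 100% = 10 µM SAHA wells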
esBAF inh: SWI/SNF esBAF complex inhibition; mouse ES cells, Bmi1-luciferase knock-in reporter, 24 h; 100% = twice the neutral-well signal; reporter increase, % at 12.5 µM; 350,000 compounds, 2% hits; AID 602393; in the data active = activation above about 40%;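 note: 0% = median of the plate's neutral control wells and 100% = double that signal; a rise in the Bmi1 reporter signal indicates esBAF inhibition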
An asterisk follows results filed as active. Shown are actives, neighbours in structure and some others; about 4.2% of the full set was active somewhere.

Screening C[C@@H]1CCCCO[C@@H](CN(C)Cc2ccc(Cl)c(Cl)c2)[C@@H](C)CN([C@H](C)CO)C(=O)c2cc(NS(C)(=O)=O)ccc2O1 returned esBAF inh -1.
Nc1ccc2nc(-c3cccs3)[nH]c2c1 was read as AHR activator 21, Wnt bcat act 14, MITF TRPM1 HTS 58, GAA850 FXN act 5 and esBAF inh 44*.
`CCOC(=O)c1c(-c2ccccc2)nc2ccc(C)cn12` gave AHR activator 43, Wnt bcat act 47*, MITF TRPM1 HTS 43, GAA850 FXN act 7 and esBAF inh 47*.
Screening Cn1nnnc1SCc1nc2ccccc2s1 returned AHR activator 16, GAA850 FXN act 4 and esBAF inh 28.
`C[C@@H]1CN([C@H](C)CO)C(=O)c2cc(NC(=O)Cc3ccccc3)ccc2O[C@@H]1CN(C)S(C)(=O)=O` gave esBAF inh 2.
For COC(=O)C[C@H]1CC[C@H]2[C@H](COc3ccc(NC(=O)c4cccc(OC)c4)cc3C(=O)N2C)O1 the results were esBAF inh 2.
For Cc1cc(C)n2ncc(C(=O)NCc3cccnc3)c2n1 the results were AHR activator 68*, Wnt bcat act -1, MITF TRPM1 HTS -7, GAA850 FXN act 0 and esBAF inh -2.
COc1cccc(NC(=O)c2ccc(NC(=O)C(C)(C)C)cc2)c1 was read as AHR activator -3, Wnt bcat act 13, MITF TRPM1 HTS 72, GAA850 FXN act 6 and esBAF inh 66*.
Screening CN1c2ccc(Br)cc2[C@@H]2[C@@H](CCN2C(=O)CN2CCOCC2)[C@@H]1CO returned esBAF inh -3.
CCC(=O)Nc1cc(C(=O)OCC(=O)c2ccccc2Cl)ccc1C was read as AHR activator 2, Wnt bcat act 35*, GAA850 FXN act 2 and esBAF inh 64*.
`Cc1ccc(/C=C\c2nccc3c2[nH]c2ccccc23)cc1` gave AHR activator 51*, Wnt bcat act -4, MITF TRPM1 HTS 11, GAA850 FXN act 6 and esBAF inh 55*.
O=C1NC(N2CCOCC2)=N/C1=C/c1ccc2c(c1)OCO2 was read as AHR activator 54*, Wnt bcat act 1, MITF TRPM1 HTS -2, GAA850 FXN act -1 and esBAF inh 3.
COc1ccc(N/C(N)=N/c2nc(CSc3nnc(C)s3)cc(=O)[nH]2)cc1 was read as AHR activator 11, Wnt bcat act -2, MITF TRPM1 HTS -21, GAA850 FXN act -4 and esBAF inh -7.
O=C(c1cnsn1)N1CCC(CO)(Cc2cccc(F)c2)CC1 was read as AHR activator -1, Wnt bcat act 50*, MITF TRPM1 HTS 114*, GAA850 FXN act 7 and esBAF inh 70*.
Screening COc1ccc(-c2cc(-c3cc(F)ccc3O)[nH]n2)cc1OC returned AHR activator 50*, Wnt bcat act 27, MITF TRPM1 HTS 100*, GAA850 FXN act 6 and esBAF inh inconclusive.
For Fc1ccc(CSc2ncnc3c2ncn3C2CCCCO2)cc1 (configuration not stated) the results were Wnt bcat act -3, MITF TRPM1 HTS 69 and GAA850 FXN act 5.
Screening CC(=O)Nc1ccc(S(=O)(=O)Nc2nc3ccccc3s2)cc1 returned AHR activator 11, Wnt bcat act 2, MITF TRPM1 HTS -3 and GAA850 FXN act 0.
`Cc1ccc(-c2nnc(SCC(=O)Nc3ccccc3F)o2)cc1` gave AHR activator -7, Wnt bcat act -11, MITF TRPM1 HTS -76, GAA850 FXN act -9 and esBAF inh -80.
Oc1c(C(Nc2ccccn2)c2ccccn2)ccc2cccnc12 (configuration not stated) was read as AHR activator 24, Wnt bcat act 76*, MITF TRPM1 HTS -70 and GAA850 FXN act -8.
Screening C/C(=N\Nc1nc2ccccc2s1)c1cccs1 returned AHR activator 58*, Wnt bcat act inconclusive, MITF TRPM1 HTS -12, GAA850 FXN act 2 and esBAF inh -38.
For COc1ccc2c(c1)sc1nc(-c3ccccc3)cn12 the results were AHR activator 57*, MITF TRPM1 HTS -90 and GAA850 FXN act -9.
Screening C[C@H]1CN([C@@H](C)CO)C(=O)c2cc(NC(=O)Nc3ccc(F)cc3)ccc2O[C@@H]1CN(C)C(=O)Nc1ccc(F)cc1 returned esBAF inh 0.
CCCCNC(=O)Nc1ccc(Br)cn1 was read as AHR activator 52*, MITF TRPM1 HTS 18, GAA850 FXN act 2 and esBAF inh 24.
COc1ccc(OCC(=O)N/N=C\c2ccco2)cc1 was read as AHR activator 3, Wnt bcat act -1, MITF TRPM1 HTS -3 and GAA850 FXN act 0.
CO[C@@H]1CN(C)C(=O)c2cc(NS(=O)(=O)c3ccccc3)ccc2OC[C@@H](C)N(Cc2ccccn2)C[C@@H]1C was read as esBAF inh 0.
Screening O=C(Nc1nc2cc3c(cc2s1)OCCO3)c1cccs1 returned AHR activator -6, Wnt bcat act 32*, MITF TRPM1 HTS -15, GAA850 FXN act -3 and esBAF inh -57.
For C[C@@H]1CN([C@@H](C)CO)C(=O)Cc2cc(NC(=O)C3CCCCC3)ccc2O[C@H]1CN(C)C the results were esBAF inh -3.
CCCN(C)C[C@@H]1Oc2cc(C#Cc3ccncc3)ccc2S(=O)(=O)N([C@H](C)CO)C[C@@H]1C was read as esBAF inh 3.
`CCOC(=O)c1c(C)[nH]c(C=Nc2ccc(OC)cc2)c1O` gave AHR activator 35, Wnt bcat act 2, MITF TRPM1 HTS 64, GAA850 FXN act 2 and esBAF inh inconclusive.
For CCCNC(=O)C[C@H]1CC[C@H]2[C@@H](COc3ccc(NC(=O)COC)cc3C(=O)N2C)O1 the results were esBAF inh 3.
For O=C(CC(NC(=O)c1ccccc1Cl)c1ccccc1)Nc1ccc2c(c1)OCO2 (configuration not stated) the results were AHR activator 60*, Wnt bcat act -1, MITF TRPM1 HTS 0, GAA850 FXN act -1 and esBAF inh 0.
`CNC(=O)/C(C#N)=C/c1c(N2CCN(c3ccccc3)CC2)nc2c(C)cccn2c1=O` gave AHR activator 49*, Wnt bcat act 3, MITF TRPM1 HTS -7, GAA850 FXN act 6 and esBAF inh 6.
Screening Cc1ccc(NC(=O)c2ccc(S(=O)(=O)N3CCOCC3)cc2)cc1 returned AHR activator -1, Wnt bcat act 0, MITF TRPM1 HTS 31, GAA850 FXN act 2 and esBAF inh 15.
Screening CC(=O)c1c(N)[nH]c(-c2ccccc2)nc1=S returned AHR activator 62*, GAA850 FXN act 2 and esBAF inh 14.
For CCOc1cc(C2Nc3ccccc3C(=O)N2c2ccccc2)c(Br)cc1OCC(=O)O (configuration not stated) the results were AHR activator 0, MITF TRPM1 HTS 6 and GAA850 FXN act 1.
For O=C(C[C@@H]1CC[C@@H]2[C@H](COC[C@@H](O)CN2C(=O)Nc2ccccc2)O1)NCc1ccncn1 the results were esBAF inh 2.

Screening data from PubChem.
